ALDH1A1 block: ALDH1A1 (human) enzyme inhibition | Purified ALDH1A1, NADH fluorescence, propionaldehyde substrate | P00352 | hit rate 7.3% among 220,000 | Potency, µM (highest dose often 75.3 µM), hits mostly inhibitors
HPGD block: HPGD (human) dehydrogenase inhibition. hit rate 4.3% among 150,000. purified HPGD, NADH fluorescence kinetic, PGE2 substrate. Potency, µM, hits mostly inhibitors. AID 894
Target sequence (P15428 whole entry, looked up): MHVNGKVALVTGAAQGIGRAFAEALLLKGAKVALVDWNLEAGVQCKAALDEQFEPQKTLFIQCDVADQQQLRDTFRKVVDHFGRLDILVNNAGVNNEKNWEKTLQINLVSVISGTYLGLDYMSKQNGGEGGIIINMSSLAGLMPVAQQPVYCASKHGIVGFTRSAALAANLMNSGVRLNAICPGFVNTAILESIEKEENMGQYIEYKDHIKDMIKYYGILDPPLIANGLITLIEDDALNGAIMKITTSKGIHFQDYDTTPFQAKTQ
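NADH formation kinetics: reaction with 30 uM PGE2 and 1 mM NAD+ (final), 20 nM enzyme, Tris-HCl pH 8 with Tween 20, after 15 min compound preincubation at room temperature. Fluorescence change, last versus first of five reads.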
IMPase cell inh: IMPase inhibition in cells. P97697. CHO-M1 cells, IP1 accumulation, HTRF TR-FRET ratio. inhibition (IP1 accumulation), % at 46.1 µM. 120,000 tested, under 10 active; active = well fitted curve in the direction sought with a large enough effect in the signal ratio, not every such curve was filed as active; inconclusive = small, poorly fitted or top-dose-only effect, or a change in a side signal; inactive = no such curve, though single readings can be large or run the other way; the % refers to the signal ratio;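 note: cells stimulated with carbachol in lithium chloride buffer; higher means more IMPase inhibition seen as more IP1 and lower FRET ratio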
Target sequence (P97697 whole entry, looked up): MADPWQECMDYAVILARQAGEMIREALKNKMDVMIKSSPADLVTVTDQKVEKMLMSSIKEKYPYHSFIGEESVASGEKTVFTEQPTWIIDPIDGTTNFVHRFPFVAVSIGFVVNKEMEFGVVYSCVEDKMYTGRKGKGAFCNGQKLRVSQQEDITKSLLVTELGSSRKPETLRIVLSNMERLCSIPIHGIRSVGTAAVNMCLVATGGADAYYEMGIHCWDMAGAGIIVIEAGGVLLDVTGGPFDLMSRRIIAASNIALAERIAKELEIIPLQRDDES
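Seeded CHO-M1 cells were dosed with compound at up to 46 uM, stimulated with carbachol for 30 min, then lysed in IP-One detection reagents. Higher IP1 lowers the TR-FRET signal.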
Each line names hits and unclear results; the compound was inactive in the other large screens. Rows were chosen to be rich in hits. Some 9% of all compounds tested hit in one or more screens of this group. Unless noted, calls come from the whole dose curve; as a rule, active = well fitted inhibition curve with a large enough effect (not every such curve was filed as active); inconclusive = small, poorly fitted or top-dose-only effect, or another doubt; inactive = no such curve, though single readings can be large or run the other way.

CCOCCCNC(=O)C(NC(=O)c1ccc(NC(C)=O)cc1)c1ccccc1 (stereo not given)	none
Cc1c(NC2=C(Cl)C(=O)N(c3ccccc3Cl)C2=O)c(=O)n(-c2ccccc2)n1C	ALDH1A1 block 35µM (no result: IMPase cell inh)
C/C(=C/c1ccccc1)C(=O)N1CC(C)OC(C)C1 (stereo not given)	none (no result: HPGD block, IMPase cell inh)
Cc1c(C(=O)N2CCC(Cc3ccccc3)CC2)cccc1[N+](=O)[O-]	none (no result: HPGD block, IMPase cell inh)
COc1ccc(S(=O)(=O)Nc2nnc(C)s2)cc1	ALDH1A1 block inconclusive, HPGD block 31.6µM
O=C(C[n+]1cccc(O)c1)Nc1ccc(Br)cc1	none (no result: HPGD block, IMPase cell inh)
COc1ccc(OC)c(NC(=O)CN(c2ccccc2OC)S(=O)(=O)c2ccc(C)cc2)c1	none (no result: ALDH1A1 block, HPGD block)
O=C1[C@H]2[C@H]3[C@H](O)[C@H](O)C/C(=N/OC[C@@H](O)COCc4ccco4)[C@H]3CC[C@@H]2C(=O)N1C[C@@H]1CCCO1	none (no result: HPGD block, IMPase cell inh)
O=C(O)c1cccc(COc2ccc(CO)cc2Cl)c1	none
O=C1CC(N(CCc2ccccc2)C(=S)Nc2ccccc2)C(=O)N1c1ccc(Br)cc1 (stereo not given)	ALDH1A1 block inconclusive
COc1ccc(-n2nc3cc(C)c(NC(=O)c4ccc(-c5ccc(Br)cc5)o4)cc3n2)cc1	none (no result: ALDH1A1 block, HPGD block)
CC1CN(C(=O)C(C)Sc2nnnn2C)CC(C)O1 (stereo not given)	none (no result: HPGD block, IMPase cell inh)
Cc1ccc([C@@]2(C)CC/C(=N/N=C3\CC[C@](C)(c4ccc(C)c(C)c4)c4cc(C)c(C)cc43)c3cc(C)c(C)cc32)cc1C	none (no result: IMPase cell inh)
Cc1cc(C)cc(C(=O)NC(=S)Nc2ccc(Cc3ccncc3)cc2)c1	ALDH1A1 block inconclusive (no result: IMPase cell inh)
CC(/C=N/n1c(-c2cc(C)[nH]n2)n[nH]c1=S)=C\c1ccccc1	HPGD block 10µM (no result: IMPase cell inh)
CCS(=O)(=O)c1ccc2c(c1)N(S(C)(=O)=O)CC(C(=O)NN)O2 (stereo not given)	ALDH1A1 block 0.56µM (no result: HPGD block, IMPase cell inh)
CCN1C(=O)c2cccc3c(NC(=O)c4ccccc4)ccc1c23	ALDH1A1 block inconclusive
Cc1nc2ccccc2c(=O)n1/N=C/c1cccs1	none (no result: HPGD block, IMPase cell inh)
NC(=O)c1c(NC(=O)CN2CCOCC2)sc2c1CCC2	ALDH1A1 block inconclusive
O=C(CSc1nc2ccccc2c(=O)[nH]1)N1CCCCC1	ALDH1A1 block inconclusive, HPGD block 15.8µM
CCCCOc1cccc(C(=O)NC(=S)Nc2cccnc2)c1	ALDH1A1 block 25µM (no result: IMPase cell inh)
Cc1ccc(NC(=O)CCc2c(C)nc3ncnn3c2C)cc1	none
COC(=O)Cc1cn(-c2ncc(C(F)(F)F)cc2Cl)c2ccccc12	ALDH1A1 block inconclusive, HPGD block inconclusive
CCOc1ccc(C(=O)N2CCCC2)cc1	HPGD block 7.9µM
CC(C)OC(=O)c1cccnc1N1CCN(c2cccc(Cl)c2)CC1	none (no result: HPGD block, IMPase cell inh)
CC(C)c1ccc(/C=C2\CC/C(=C\C=N\N(C)C)C2=O)cc1	ALDH1A1 block 0.4µM
COC(=O)c1ccccc1OCC(=O)N1CCN(c2ccc(F)cc2)CC1	none
Cc1ccc(F)cc1NC(=O)CN1CCN(c2ccccn2)CC1	none (no result: HPGD block, IMPase cell inh)
CC(C)(C)c1ccc(-c2noc(CCC(=O)NCC3CCCO3)n2)cc1 (stereo not given)	HPGD block 12.6µM
COCC(C)N1CC(O)=C(c2nc(-c3ccc(Cl)cc3)cs2)C1=N (stereo not given)	none (no result: HPGD block, IMPase cell inh)
COc1ccc2[nH]c3c(c2c1)CCn1c-3nc2ccccc2c1=O	ALDH1A1 block inconclusive, HPGD block inconclusive
CC(C)Oc1ccc(C(=O)NC(=S)Nc2ccc(CN3CCOCC3)cc2)cc1	ALDH1A1 block 7.08µM (no result: IMPase cell inh)
Cn1nnnc1SCC1=C(C(=O)O)N2C(=O)[C@@H](NC(=O)[C@H](O)c3ccccc3)[C@H]2SC1	ALDH1A1 block inconclusive (no result: IMPase cell inh)
CC(C)C(C)(C)C(C)(C)C(C)(C)S	ALDH1A1 block inconclusive (no result: IMPase cell inh)
CCOC(=O)N1CCN(C(=O)C(C)(C)Oc2ccc(Cl)cc2)CC1	ALDH1A1 block inconclusive
COc1ccccc1OCC(=O)NCCSCc1ccc(Cl)cc1	none (no result: IMPase cell inh)
CS/C(=C\[N+](=O)[O-])Nc1ccccc1	ALDH1A1 block inconclusive, IMPase cell inh inconclusive
O=[N+]([O-])c1cccc(/C=N/n2c(-c3cccnc3)n[nH]c2=S)c1	ALDH1A1 block 10µM, HPGD block 20µM (no result: IMPase cell inh)
N#CC1=C2N=C(N)c3c(sc4c3CCCCC4)N2C2=C(C(=O)CCC2)C1c1ccccc1 (stereo not given)	ALDH1A1 block 5µM
O=C(CSc1nnc(-c2cccs2)n1-c1ccccc1)Nc1ccccc1	IMPase cell inh inconclusive
O=C(NC(=S)Nc1ccccc1N1CCCCC1)c1cccs1	ALDH1A1 block inconclusive (no result: IMPase cell inh)
O=C(O)c1cn[nH]c1-n1cnnn1	none
CC(C)CC(=O)NC(=S)NNC(=O)c1ccc(NC(=O)C2CCCCC2)cc1	none (no result: IMPase cell inh)
COCCCNC(=O)CSc1nc(-c2ccc(OC)cc2)[nH]c1-c1ccc(OC)cc1	none (no result: ALDH1A1 block, HPGD block)
O=C(COC(=O)c1ccc2c(c1Cl)C(=O)c1ccccc1C2=O)NC1CC1	ALDH1A1 block inconclusive, HPGD block 7.9µM (no result: IMPase cell inh)
CCOC(=O)C(=NCCCN(C)C)NNc1ccc(Br)cc1	ALDH1A1 block inconclusive (no result: IMPase cell inh)
COc1ccc(/C=C2\NC(=S)N(CC3CCCO3)C2=O)c(OC)c1 (stereo not given)	ALDH1A1 block 1.3µM
COc1ccccc1-c1cncnc1NCc1cccs1	none (no result: HPGD block, IMPase cell inh)
O=C1NCCN(Cc2c(F)cccc2Cl)C1CC(=O)N1CCCCO1 (stereo not given)	none (no result: HPGD block, IMPase cell inh)
Cc1ccc(S(=O)(=O)NCC(=O)N/N=C/c2ccc(Cl)cc2Cl)cc1	ALDH1A1 block 7.1µM
COC(=O)[C@@H]1C[C@@]2(O)[C@H](O)[C@H](O)[C@H](O)C[C@H]2N1Cc1ccc(N2CCOCC2)cc1	ALDH1A1 block inconclusive (no result: IMPase cell inh)
CN1c2ccsc2/C(=N/Nc2ccccc2)CS1(=O)=O	ALDH1A1 block 12.6µM (no result: HPGD block, IMPase cell inh)
CC1CCCN(C(=O)c2ccc3nc[nH]c3c2)C1 (stereo not given)	ALDH1A1 block inconclusive, HPGD block 2µM
Cc1ccc(S/C=C\C(=O)c2ccccc2)cc1	ALDH1A1 block 20µM
CC(C)(C)CC(C)(C)NC(=S)NC1CCN(Cc2ccccc2)CC1	ALDH1A1 block inconclusive
COc1ccc(C2=NOC(C(=O)NCc3ccc(F)cc3)C2)cc1OC (stereo not given)	none
Cc1ccc2c(c1)-c1c(ssc1=S)C(C)(C)N2C(=O)c1ccco1	ALDH1A1 block 10µM, HPGD block 8.9µM
Cc1c(-c2ccccc2)oc2c(C(=O)N3CCN(c4ccc([N+](=O)[O-])cc4)CC3)cccc2c1=O	ALDH1A1 block 3.5µM
O=[N+]([O-])c1ccc(O)c(/C=N/Nc2ccccc2Cl)c1	none (no result: HPGD block, IMPase cell inh)
O=C(c1cccc(Cl)c1)N1CCCC(C(=O)N2CCCCCC2)C1 (stereo not given)	ALDH1A1 block inconclusive
CC(=O)c1ccc(NC(=S)NCCCN2CCOCC2)cc1	none (no result: HPGD block, IMPase cell inh)
CCc1nc2c(sc3nc4c(cc32)COC(C)(C)C4)c(=O)n1Cc1ccco1	ALDH1A1 block 2.5µM
CC(=O)Nc1ccc(-c2c(C)cc3oc(=O)cc(-c4ccccc4)c3c2C)cc1	ALDH1A1 block inconclusive (no result: IMPase cell inh)
O=c1ccccn1Cc1c(F)cccc1Cl	none
Cc1ccc(C)c(N(CC(=O)N/N=C/c2ccc(-c3ccc([N+](=O)[O-])cc3)o2)S(=O)(=O)c2ccccc2)c1	ALDH1A1 block inconclusive
CCOC(=O)c1sc2ncn(CC(=O)N(CC)CC)c(=O)c2c1C	ALDH1A1 block inconclusive, IMPase cell inh inconclusive
CC(=O)c1cn(CCC(C)C)c(=O)[nH]c1=O	none (no result: IMPase cell inh)
COCCOC(=O)c1ccc(NC(=O)COc2ccc([N+](=O)[O-])cc2)cc1	none (no result: HPGD block, IMPase cell inh)
